Reference: PubChem BioAssay AID1159580 (chemical genetic matrix, 2015)
Values joined by “and” are separate entries in the source; they are usually repeats but may differ in a detail not shown here. Equal entries are not always repeated. The campaign covered roughly 5,500 compounds. About 2,000 (36%) were called active. Roughly 18% stayed inconclusive and do not appear here. Cut-off read from the data, not from the text of the source: active = normalized growth mostly below about 0.91 (no sharp cut-off); inconclusive = no clear call, values can overlap the other calls; inactive = mostly above about 0.92. This is one part of the list. Where a structure was tested more than once in an assay, its records may differ in their call.

Assay: chemical genetic growth profiling, strain panel (AID 1159580);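 note: tested at 20 µM; growth read once vehicle control cultures reached saturation at 30 °C; 1 = growth at the plate median or of vehicle wells; lower values mean less growth of the strain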
Conditions: S. cerevisiae deletion strains, growth OD

Measured: normalized growth

Fc1ccc(C(c2ccc(F)cc2)N2CCN(C/C=C/c3ccccc3)CC2)cc1
0.919 (inactive) and 0.24 (active): locus YGR229C, strain SMI1, stronger effect = lower value
0.985 (inactive) and 0.925 (active): locus YDR150W, strain NUM1, stronger effect = lower value
inactive: locus YAL013W, strain DEP1, stronger effect = lower value 0.996 and 0.961 | locus YAL040C, strain CLN3, stronger effect = lower value 1.02 | locus YBR021W, strain FUR4, stronger effect = lower value 0.978 | locus YBR229C, strain ROT2, stronger effect = lower value 0.989 | locus YCL029C, strain bik1, stronger effect = lower value 0.945 | locus YCL061C, strain MRC1 (second series), stronger effect = lower value 0.96 | locus YDL035C, strain GPR1, stronger effect = lower value 0.976 | locus YDL074C, strain BRE1, stronger effect = lower value 0.904 | locus YDL101C, strain DUN1, stronger effect = lower value 0.973 | locus YDL134C, strain PPH21, stronger effect = lower value 0.993 | locus YDL185W, strain tfp1, stronger effect = lower value 0.966 | locus YDL192W, strain arf1, stronger effect = lower value 0.973 | locus YDR101C, strain arx1, stronger effect = lower value 0.967 | locus YDR137W, strain rgp1, stronger effect = lower value 1.01 | locus YDR162C, strain NBP2, stronger effect = lower value 0.966 | locus YDR195W, strain ref2 1.05 | locus YDR318W, strain mcm21, stronger effect = lower value 0.951 | locus YDR363W, strain ESC2, stronger effect = lower value 0.922 | locus YDR502C, strain sam2, stronger effect = lower value 0.988 | locus YEL061C, strain CIN8, stronger effect = lower value 0.991 | locus YER110C, stronger effect = lower value 0.974 | locus YER155C, strain BEM2, stronger effect = lower value 1.01 | locus YER167W, strain BCK2, stronger effect = lower value 1.01 | locus YGL078C, strain dbp3, stronger effect = lower value 0.994 | locus YGL086W, strain mad1, stronger effect = lower value 0.999 | locus YGL167C, strain pmr1, stronger effect = lower value 1.01 | locus YGL248W, strain PDE1, stronger effect = lower value 0.99 | locus YGR078C, strain PAC10, stronger effect = lower value 0.976 | locus YGR135W, strain pre9, stronger effect = lower value 0.942 | locus YGR252W, strain gcn5, stronger effect = lower value 1.07 | locus YHR030C, strain SLT2, stronger effect = lower value 0.994 and 0.988 | locus YHR079C, strain IRE1 (second series), stronger effect = lower value 0.972 | locus YHR079C, strain IRE1, stronger effect = lower value 0.991 | locus YHR094C, strain hxt1, stronger effect = lower value 0.977 | locus YHR129C, strain ARP1, stronger effect = lower value 0.992 | locus YHR200W, strain rpn10, stronger effect = lower value 0.973 | locus YIL066C, strain RNR3, stronger effect = lower value 0.965 | locus YIL125W, strain kgd1, stronger effect = lower value 0.986 | locus YIR030C, strain dcg1, stronger effect = lower value 0.98 | locus YJL095W, strain BCK1, stronger effect = lower value 0.918 and 0.981 | locus YJL134W, strain LCB3, stronger effect = lower value 0.983 | locus YJL168C, strain set2, stronger effect = lower value 0.977 | locus YJL187C, strain SWE1 (second series), stronger effect = lower value 0.946 | locus YJR043C, strain POL32, stronger effect = lower value 0.983 | locus YJR066W, strain TOR1, stronger effect = lower value 0.928
active: locus YAL021C, strain ccr4, stronger effect = lower value 0.625 | locus YAL026C, strain drs2, stronger effect = lower value 0.0836 | locus YAL030W, strain snc1, stronger effect = lower value 0.293 | locus YBL061C, strain skt5, stronger effect = lower value 0.214 | locus YBR009C, strain hhf1, stronger effect = lower value 0.263 | locus YBR023C, strain chs3, stronger effect = lower value 0.22 | locus YBR171W, strain sec66, stronger effect = lower value 0.662 | locus YBR231C, strain swc5, stronger effect = lower value 0.147 | locus YBR279W, strain paf1, stronger effect = lower value 0.488 | locus YCL011C, strain gbp2, stronger effect = lower value 0.221 | locus YCL016C, strain dcc1, stronger effect = lower value 0.234 | locus YCL069W, strain vba3, stronger effect = lower value 0.18 | locus YCR088W, strain abp1, stronger effect = lower value 0.374 | locus YDL005C, strain med2, stronger effect = lower value 0.263 | locus YDL040C, strain nat1, stronger effect = lower value 0.666 | locus YDR001C, strain nth1, stronger effect = lower value 0.442 | locus YDR069C, strain doa4, stronger effect = lower value 0.479 | locus YDR159W, strain sac3, stronger effect = lower value 0.15 | locus YDR297W, strain sur2, stronger effect = lower value 0.322 | locus YDR334W, strain swr1, stronger effect = lower value 0.208 | locus YDR335W, strain msn5, stronger effect = lower value 0.368 | locus YDR388W, stronger effect = lower value 0.88 | locus YDR392W, strain spt3, stronger effect = lower value 0.104 | locus YEL003W, strain gim4, stronger effect = lower value 0.326 | locus YEL037C, strain rad23, stronger effect = lower value 0.215 | locus YEL061C, strain CIN8 (second series), stronger effect = lower value 0.229 | locus YER015W, strain faa2, stronger effect = lower value 0.346 | locus YER016W, strain bim1, stronger effect = lower value 0.715 | locus YER111C, strain swi4, stronger effect = lower value 0.663 | locus YER155C, strain BEM2 (second series), stronger effect = lower value 0.736 | locus YFR010W, strain ubp6, stronger effect = lower value 0.297 | locus YGL173C, strain kem1, stronger effect = lower value 0.794 | locus YGL227W, strain vid30, stronger effect = lower value 0.243 | locus YGL240W, strain doc1, stronger effect = lower value 0.819 | locus YGL253W, strain hxk2, stronger effect = lower value 0.0972 | locus YHR013C, strain ard1, stronger effect = lower value 0.149 | locus YHR027C, strain rpn1, stronger effect = lower value 0.556 | locus YHR142W, strain chs7, stronger effect = lower value 0.127 | locus YIL073C, strain SPO22, stronger effect = lower value 1.52 [resistant] | locus YJL092W, strain hpr5, stronger effect = lower value 0.282 | locus YJL095W, strain BCK1 (second series), stronger effect = lower value 0.0776 | locus YJL115W, strain asf1, stronger effect = lower value 0.435 | locus YJL129C, strain trk1, stronger effect = lower value 0.215 | locus YJL154C, strain vps35, stronger effect = lower value 0.686 | locus YJL164C, strain tpk1, stronger effect = lower value 0.176 | locus YJL166W, strain qcr8, stronger effect = lower value 0.19 | locus YJL187C, strain SWE1, stronger effect = lower value 0.231
